Screening results: PubChem, National Center for Advancing Translational Sciences (NCATS)
Luc counter: blocks Kinase-Glo luciferase, a counter-screen artifact; 200,000 tested, 0.28% active; Potency, µM (titrated, usually from 38.3 µM), without a hit: at the top dose activity change, negative = inhibition, actives largely listed as inhibitors; Kinase-Glo luciferase, ATP luminescence, 8 min; AID 1379; Q27757; further: on the % scale 0 is the no-effect control and ±100 the full control effect; nearly all actives have a fitted effect of over 60% in size
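Luminescence was the read-out, taken after 8-minute incubation at ambient temperature. Luciferase turned over luciferin with 10 uM ATP in imidazole pH 7.2 buffer containing KCl, MgCl2, Tween 20 and BSA.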
FLuc modulator: counter-screen for miR-21 project: firefly luciferase inhibitors or activators; P08659; Potency, µM (top dose mostly 57.5 µM), without a hit: top-dose activity change, negative = inhibition, hits mostly inhibitors; 360,000 tested, 6.9% active; purified FLuc, Km substrates, luminescence inhibition;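 further: plate controls were vehicle for no effect and reference inhibitor for full effect; nearly all actives have a fitted effect of over 55% in size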
Target sequence (P08659 whole entry, looked up): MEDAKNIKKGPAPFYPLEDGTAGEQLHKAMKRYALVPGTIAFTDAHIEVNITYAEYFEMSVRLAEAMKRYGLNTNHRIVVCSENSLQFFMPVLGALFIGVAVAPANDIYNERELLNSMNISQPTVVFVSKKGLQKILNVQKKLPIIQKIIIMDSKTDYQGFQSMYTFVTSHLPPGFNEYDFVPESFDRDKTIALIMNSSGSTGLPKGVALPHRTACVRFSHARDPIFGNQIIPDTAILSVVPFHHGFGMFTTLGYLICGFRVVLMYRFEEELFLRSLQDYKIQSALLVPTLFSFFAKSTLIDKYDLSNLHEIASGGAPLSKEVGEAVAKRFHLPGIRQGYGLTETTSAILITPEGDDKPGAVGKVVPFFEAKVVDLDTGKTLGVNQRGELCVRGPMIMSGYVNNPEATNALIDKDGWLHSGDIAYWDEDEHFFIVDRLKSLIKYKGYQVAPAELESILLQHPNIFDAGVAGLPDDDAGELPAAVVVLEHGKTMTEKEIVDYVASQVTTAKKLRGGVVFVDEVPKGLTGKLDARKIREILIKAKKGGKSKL
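Purified P. pyralis luciferase (10nM final) with 10uM D-luciferin and 10uM ATP (Km levels) in 50mM Tris acetate pH 7.5, 10mM Mg acetate, 0.01% Tween-20, 0.05% BSA; qHTS 6-point titration, ~60 µM downward; luminescence read.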
SMN2 splice enh: increases expression of the SMN2 splice variant. AID 1458. 210,000 tested, 2.8% active. HEK293 SMN2-luciferase splicing reporter, luminescence, 30-36 h. Potency, µM (doses to about 46.1 µM), without a hit: at the highest dose activity change, positive = activation, actives largely listed as activators; further: % of control where 0% means no effect; nearly all actives have a fitted effect of over 55% in size
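qHTS luciferase splicing reporter: luminescence rises when SMN2 exon 7 is included in transfected HEK293 cells. Compound exposure lasted 30-36 h at 37C, with 4.5 mM final sodium butyrate as control, followed by a ONE-Glo read.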
Rab9 prom act: Rab9 promoter activation. 320,000 tested, 2.8% active. Huh7 Rab9 promoter-luciferase reporter, luminescence, 24 h. AID 485297. Potency, µM (top dose mostly 9.22 µM), for inactives: at the top dose activation, negative = inhibition, most hits filed as activators; further: % of control where 0% means no effect; nearly all actives have a fitted effect of over 60% in size
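Huh7 cells stably carrying Rab9 promoter–luciferase reporter, plated 1500 cells/well, compound added after 2 h and incubated 24 h at 37 °C; luciferase luminescence then read after 10 min with detection reagent.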
NPC1 promoter act: activators of NPC1 promoter; Huh7 NPC1 promoter luciferase reporter, 24 h; Potency, µM (doses to about 9.22 µM), for inactives: at the top dose activation, most hits filed as activators; 320,000 tested, 2.4% active; AID 485313; further: % of control where 0% means no effect; nearly all actives have a fitted effect of over 60% in size
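Quantitative HTS used a cell-based reporter: Huh7 cells stably bearing the NPC1 promoter upstream of luciferase were treated with compounds for 24 h, and promoter activation was read as luminescence.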
An asterisk follows results filed as active; u = inconclusive; x = not tested or not shown; [ ] = another dose, or the depositor's remark. Only some compounds are listed: those with a hit (about 7.3% of all), similar ones and a draw of the others. The call rests on the fitted dose curve; in most records, active means well fitted curve in the direction sought with a large enough effect; inconclusive means small, poorly fitted or top-dose-only effect, or another doubt; inactive means no such curve, though single readings can be large; an effect the other way counts as inactive or inconclusive. Potency means the concentration at half of the fitted maximal effect.

SMILES | Luc counter | FLuc modulator | SMN2 splice enh | Rab9 prom act | NPC1 promoter act
N#C/C(=C\c1cccc(Cl)c1)C(=O)c1ccccc1 | x | u | x | 0.7% | -1.5%
CCCCN(CC)C(=O)CSc1nc2c(sc(=S)n2-c2ccc(OCC)cc2)c(=O)[nH]1 | -1.3% | 16.9µM* | -26.6% | 0.7% | -1.6%
O=C(c1cc2ccccc2oc1=O)N1CCN(c2ccccn2)CC1 | -0.2% | 7.0% | x | -0.7% | 2.6%
Cc1cc(C)c2oc(-c3cccc(NC(=O)c4ccco4)c3)nc2c1 | x | 2.69µM* | 5.3% | x | x
CC1CC1C(=O)OCc1cc(=O)n2cc(Br)ccc2n1 (centres undefined) | 8.4% | 9.53µM* | 12.6% | 3.55µM* | 2.51µM*
O=C(Nc1ccc2c(c1)OCCO2)NC12CC3CC(CC(C3)C1)C2 | 2.8% | 6.01µM* | 22.4µM* | 1.26µM* | 2.51µM*
CCOc1ccc(NC(=O)c2ccc(-c3ccccc3)s2)cc1 | x | -6.8% | 2.5% | x | x
N#C/C(=C\c1cccs1)C(=O)Nc1ccccn1 | x | 3.38µM* | x | 1.58µM* | 2.24µM*
COc1ccc(CCNC(=O)C2CCCN(S(=O)(=O)c3ccc4c(c3)oc(=O)n4C)C2)cc1OC (centres undefined) | x | -6.3% | -6.5% | x | x
Cc1cccc(OCCCCn2c(C3CC(=O)N(c4ccc(C)cc4C)C3)nc3ccccc32)c1 (centres undefined) | x | -13.6% | -22.8% | x | x
CC(=O)Oc1ccc(-c2csc(Nc3ccc(Cl)cn3)n2)cc1 | x | -18.7% | x | u | u
C=CCOC(=O)c1ccc(N2CCN(c3ccccc3)CC2)nc1 | x | 16.9µM* | x | 21.0% | 23.0%
COc1ccc(C2=NC(C)(C)N(CC(=O)Nc3ccc(F)c(F)c3)C2=O)cc1 | x | -1.6% | -9.1% | x | x
CCc1ccc(C2CC(=O)c3c([nH]c(C(=O)OCC4CCCCC4)c3C)C2)cc1 (centres undefined) | x | 3.7% | 10.1% | x | x
O=C(Cc1ccccc1)NNC(=O)Nc1cccc(Cl)c1 | -0.1% | 0.2% | -13.2% | 0.5% | -0.5%
CCOc1ccc(C(=O)Nc2nnc(SCC(=O)NCC3CCCO3)s2)cc1 (centres undefined) | x | 0.301µM* | x | u | 0.1µM*
Cc1ccc(CN2CCCn3nc(C(=O)NCC(C)c4ccccc4)cc3C2=O)cc1 (centres undefined) | x | -3.9% | x | x | x
COc1ccc(C(=O)Nc2cc(OC)c(Cl)cc2OC)cc1 | -2.5% | 21.3µM* | 15.7% | 9.5% | 16.3%
COc1ccc2c(c1OC)C(=O)OC2Nc1ccccn1 (centres undefined) | 2.8% | 5.3% | 22.1% | -2.6% | 4.3%
CCOc1ccc2c(c1)S/C(=C\c1cccs1)C(=O)N2 | x | 9.53µM* | x | u | u
Cc1cccc(Cn2cc(S(=O)(=O)c3cccc(Cl)c3)c(=O)c3cc(F)c(N4CCOCC4)cc32)c1 | x | 2.1% | x | x | x
O=C(Cc1sc(Nc2ccccc2)nc1-c1ccccc1)NCc1ccccn1 | 4.7% | 19µM* | 12.6µM* | u | u
CCNc1ccc(-c2nc(-c3ccco3)no2)cc1[N+](=O)[O-] | x | 15.1µM* | x | x | x
Cc1ccc(N2CCN(/N=C/C=C/c3ccccc3)CC2)cc1 | 2.7% | -1.0% | -14.7% | 2.3% | -3.3%
c1ccc(Oc2ccc3ccccc3n2)cc1 | -5.6% | 16.9µM* | -5.0% | 4.6% | 16.7%
SMILES | Luc counter | FLuc modulator | SMN2 splice enh | Rab9 prom act | NPC1 promoter act
Cc1cc(NCCCn2ccnc2)n2nc(-c3ccc(F)cc3)cc2n1 | -4.7% | 9.53µM* | 26.0% | 8.0% | 17.5%
Cc1ccc(Oc2nc3ccccn3c(=O)c2/C=C(\C#N)c2nc3ccccc3s2)c(C)c1 | x | u | 20.3% | x | x
O=c1c2c3c(sc2nc2n1CCC2)CCCC3 | x | 1.4% | x | 1.6% | -5.3%
CCOC(=O)COc1ccc([N+](=O)[O-])cc1-c1ccnc2cc(-c3ccc(Cl)cc3)nn12 | x | 2.1% | -1.4% | x | x
CCC(C)(C)c1ccc(OCC(=O)Nc2ccncc2)cc1 | x | 7.57µM* | x | -3.0% | 0.2%
Cc1cc(Cl)ccc1NC(=O)CSc1nc2c(c(=O)[nH]1)CCC2 | x | 1.4% | x | x | x
COc1cccc(/C=N/n2c(-c3ccco3)nc3ccccc3c2=O)c1 | -1.1% | 13.5µM* | 0.794µM* | 0.562µM* | 0.398µM*
Cc1ccc(Nc2nc(-c3sc(N)nc3C)cs2)cc1 | x | 2.13µM* | x | 2.24µM* | 0.794µM*
COc1ccc(CCNC(=O)Cn2c(=O)c3sccc3n(CC(=O)Nc3cccc(C(F)(F)F)c3)c2=O)cc1OC | x | -1.7% | -14.0% | x | x
Cc1ccc(CCNC(=O)c2cc3sccc3n2Cc2ccc(Cl)cc2)cc1 | x | -0.9% | -2.0% | x | x
CC(C)(C)c1ccc(/C=C(\C#N)C(=O)Nc2ccccn2)cc1 | x | 8.49µM* | x | -2.0% | 2.0%
CCN1CCN(C(=O)/C=C/c2ccc3c(c2)OCO3)CC1 | -2.4% | -14.2% | x | 1.0% | 1.7%
O=C(Nc1ccccc1)c1cccc(C(=O)Nc2ccccc2)n1 | x | 2.5% | x | -0.9% | -1.2%
O=C(Nc1nc2c(s1)CCc1ccccc1-2)c1ccco1 | -2.1% | 16.9µM* | 15.8µM* | u | u
O=C(O)c1ccc(NC(=O)c2cn(-c3ccccc3)nc2-c2ccc(Br)cc2)cc1 | 2.0% | 3.79µM* | 6.5% | -4.9% | 0.2%
CC(=O)COc1ccc2c(C)c(-c3ccccc3)c(=O)oc2c1 | -11.8% | 16.9µM* | -7.0% | 3.16µM* | u
CN(C)CCCCN1CCc2c(n(C)c3ccccc23)C1=O | -3.1%[7.66 µM] | x | -2.5%[9.22 µM] | x | x
Cc1ccc(Nc2ccc(N3CCN(C(=O)c4ccc([N+](=O)[O-])cc4)CC3)nn2)cc1 | x | 3.0% | x | x | x
Cc1cc(C)n2cc(-c3ccc(Cl)cc3)c(C(=O)O)c2n1 | 1.4% | u | 12.6µM* | 2.51µM* | 2.82µM*
N#C/C(=C(/O)COC(=O)c1ccccc1O)c1nc2ccccc2s1 | 0.7% | 21.3µM* | -42.0% | 0.7% | -3.1%
COc1cc(C(C)=O)ccc1COc1ccc(C(=O)OCC(N)=O)cc1OC | 5.9% | 12µM* | -35.7% | -1.8% | -0.4%
CCOC(=O)c1cn2nc(Oc3ccc(C)cc3)ccc2n1 | x | u | x | u | 10.2%
CN1CCN(c2ccc(C(=O)c3ccc(F)cc3)cc2)CC1 | -3.6% | 10.7µM* | u | 3.16µM* | u
CCC1(C)Cc2c(sc3nc(SC)n(-c4ccc(C)cc4)c(=O)c23)CO1 (centres undefined) | x | -11.7% | -14.4% | x | x
Cc1ccc(OC(=O)c2cccc(S(=O)(=O)N3CCCC3)c2)c(-n2nc3ccccc3n2)c1 | -0.4% | u | 11.2µM* | 3.98µM* | 3.55µM*
SMILES | Luc counter | FLuc modulator | SMN2 splice enh | Rab9 prom act | NPC1 promoter act
O[C@@H]1COC(Nc2ccc(N=Nc3ccccc3)cc2)C[C@@H]1O (some centres undefined) | x | 0.338µM* | x | 3.16µM* | u
COCCCNC(=S)NNC(=O)c1cc(C2CC2)nc2ccccc12 | x | 12µM* | x | -4.4% | -0.5%
O=C(Nc1ccc2c(c1)OCO2)c1noc2c1CCCC2 | x | 1.51µM* | x | 0.631µM* | 0.794µM*
COc1ccc(OC)c(/C=N/NC(=O)c2ccncc2)c1 | x | -9.6% | x | 1.5% | -2.1%
COCCNC(=S)NNC(=O)c1cc(-c2cccnc2)nc2ccccc12 | x | 8.49µM* | x | -0.5% | -1.9%
Nc1c(C(=O)O)ccc2c1C(=O)c1ccccc1C2=O | -14.9% | 19µM* | -21.8% | -4.9% | 1.3%
COc1ccc(CNC(=O)c2csc3c2CCCC3)cc1 | x | u | x | 2.3% | 8.7%
COC(=O)c1c(NC(=O)c2cc3ccccc3c(=O)o2)sc2c1CCCC2 | x | 0.1% | 1.4% | x | x
Cc1ccc(OCc2cc(C(=O)N3CCN(c4ccccc4)CC3)no2)cc1C | x | 6.01µM* | x | 2µM* | 2.51µM*
